Data published in PubChem BioAssay (NCATS).
Results filed as inconclusive are left out. Calls of active or inactive are those of the source. Unless noted, calls come from the whole dose curve; as a rule, active = well fitted inhibition curve with a large enough effect; inconclusive = small, poorly fitted or top-dose-only effect; inactive = no such curve, though single readings can be large or run the other way.

Tests used:
[1] = biological target: Cytochrome P450 1A2 (Homo sapiens) (UniProt P05177); test: p450-cyp1a2 (AID 410; calls by dose curve; note: potency is the fitted concentration of half-maximal effect)
Procedure, shortened: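 Luminescent readout of luciferin formed from Luciferin-ME by human CYP1A2; data normalized against complete inhibition by 57 uM furafylline. Enzyme 20nM, substrate 100uM at Km, 100mM KPO4 buffer, 60 min reaction at room temperature.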

[2] = biological target: Glucocorticoid receptor (Homo sapiens) (UniProt P04150); test: GR-EFC Redistribution (AID 451; calls by dose curve; note: potency is the fitted concentration of half-maximal effect); details: CHO-K1 GR-EFC translocation, beta-gal luminescence, 2 h
Procedure, shortened: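 Translocation of GR-ED fusion to nuclear EA restores b-gal, read by luminescence after 1 h room-temperature detection. Engineered CHO-K1 biosensor cells, 1,000/well, exposed 2 h at 37 C to titrations up to 46 uM final.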

[3] = biological target: Mitogen-activated protein kinase 10 (Mus musculus) (UniProt Q61831); test: JNK3 AlphaScreen Assay (AID 530; active = well fitted curve in either direction with a large enough effect, not every such curve was filed as active;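 note: kinase came from lysate of stimulated human HepG2 cells; signal reports phosphorylation of biotinylated GST-cJun 1-79 at Ser73 with 10 µM ATP; series mostly up to about 57 µM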)
Procedure, shortened: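 Compound titrations were preincubated 15 minutes at room temperature with substrate, antibody and pre-activated JNK3-containing HepG2 lysate. Reactions were started with 10 uM ATP and stopped with EDTA-containing bead buffer for AlphaScreen detection.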

[4] = biological target: 3',5'-cyclic-AMP phosphodiesterase 4B (Homo sapiens) (UniProt Q07343); test: qHTS Assay for Inhibitors of PDE-IV (AID 607; active = well fitted activation curve with a large enough effect in the main read-out, with a control signal flat, not every such curve was filed as active)
Procedure, shortened: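 Live HEK293 cells with a modified cyclic nucleotide-gated (CNG) channel report intracellular cAMP via membrane-potential dye fluorescence (ex 535/em 590 nm). Endogenous PDE-IV was targeted. Compounds were tested at up to 22.9 uM final; RO 20-1724 100 uM served as control.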

[5] = biological target: Cytochrome P450 2D6 (Homo sapiens) (UniProt P10635); test: qHTS Assay for Inhibitors and Substrates of Cytochrome P450 2D6 (AID 891);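 note: luciferin methyl ether substrate demethylated by CYP2D6 with NADPH regeneration; nearly all actives have a fitted effect of over 60% in size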
Procedure, shortened: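 Human CYP2D6 (5 nM) with 30 uM Luciferin-ME EGE (at Km) in 100 mM KPO4, compound preincubated 10 min, then NADPH regeneration system for 60 min at room temperature. Luciferin read by luminescence; normalized to 1.43 uM quinidine.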

[6] = biological target: Cytochrome P450 2C19 (Homo sapiens) (UniProt P33261); test: qHTS Assay for Inhibitors and Substrates of Cytochrome P450 2C19 (AID 899); note: nearly all actives have a fitted effect of over 60% in size
Procedure, shortened: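 Luminescence readout of luciferin formed from 10uM Luciferin-H EGE (KM level) by 5 nM CYP2C19 in 50mM KPO4. 60 min NADPH-driven reaction at 37C after 10 min compound preincubation; data scaled to 57uM ketoconazole inhibition.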

[7] = biological target: Cytochrome P450 2C9 (Homo sapiens) (UniProt P11712); test: qHTS Assay for Inhibitors and Substrates of Cytochrome P450 2C9 (AID 883); note: nearly all actives have a fitted effect of over 60% in size
Procedure, shortened: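 Luminescent read-out of deoxyluciferin hydroxylation, normalized to 57uM sulphaphenazole (AC100). Reaction: 10nM enzyme, 100uM Luciferin-H (equal to KM), 25mM KPO4, 10 min compound preincubation, then 60 min with NADPH regeneration, both at 37C.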

Measured: Potency

Cytochrome P450 2D6 (Homo sapiens), sequence (P10635 whole entry, looked up): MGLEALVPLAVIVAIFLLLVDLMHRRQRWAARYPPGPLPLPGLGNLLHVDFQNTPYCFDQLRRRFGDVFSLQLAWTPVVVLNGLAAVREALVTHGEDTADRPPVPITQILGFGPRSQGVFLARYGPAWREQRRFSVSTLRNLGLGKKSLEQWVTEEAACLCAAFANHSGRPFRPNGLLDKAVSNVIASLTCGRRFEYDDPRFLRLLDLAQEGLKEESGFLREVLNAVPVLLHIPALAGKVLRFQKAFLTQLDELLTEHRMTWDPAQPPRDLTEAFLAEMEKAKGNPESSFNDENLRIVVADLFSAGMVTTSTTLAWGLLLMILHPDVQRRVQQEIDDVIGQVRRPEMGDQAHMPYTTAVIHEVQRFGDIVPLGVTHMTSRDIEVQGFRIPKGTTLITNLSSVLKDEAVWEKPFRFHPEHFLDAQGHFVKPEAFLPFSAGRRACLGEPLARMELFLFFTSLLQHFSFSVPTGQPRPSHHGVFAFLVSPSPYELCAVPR
3',5'-cyclic-AMP phosphodiesterase 4B (Homo sapiens), sequence (Q07343 whole entry, looked up): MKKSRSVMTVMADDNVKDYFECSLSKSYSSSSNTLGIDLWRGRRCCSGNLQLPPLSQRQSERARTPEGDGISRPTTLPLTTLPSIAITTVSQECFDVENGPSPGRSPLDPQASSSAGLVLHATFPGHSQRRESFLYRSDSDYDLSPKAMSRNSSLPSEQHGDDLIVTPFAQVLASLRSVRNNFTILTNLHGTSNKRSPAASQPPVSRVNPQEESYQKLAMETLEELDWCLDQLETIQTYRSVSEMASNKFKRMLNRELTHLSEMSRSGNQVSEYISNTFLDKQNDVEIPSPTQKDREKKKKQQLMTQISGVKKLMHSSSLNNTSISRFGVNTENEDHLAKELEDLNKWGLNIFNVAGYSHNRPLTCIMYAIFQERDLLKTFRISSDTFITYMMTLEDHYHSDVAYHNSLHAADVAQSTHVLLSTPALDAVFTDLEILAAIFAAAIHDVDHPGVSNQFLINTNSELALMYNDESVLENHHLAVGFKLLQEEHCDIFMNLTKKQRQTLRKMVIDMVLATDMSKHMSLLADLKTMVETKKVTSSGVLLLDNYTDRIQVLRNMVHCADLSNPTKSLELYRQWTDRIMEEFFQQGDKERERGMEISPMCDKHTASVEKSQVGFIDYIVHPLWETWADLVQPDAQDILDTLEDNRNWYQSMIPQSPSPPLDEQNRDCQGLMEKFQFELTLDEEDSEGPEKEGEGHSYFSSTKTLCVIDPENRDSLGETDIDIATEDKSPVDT
Cytochrome P450 1A2 (Homo sapiens), sequence (P05177 whole entry, looked up): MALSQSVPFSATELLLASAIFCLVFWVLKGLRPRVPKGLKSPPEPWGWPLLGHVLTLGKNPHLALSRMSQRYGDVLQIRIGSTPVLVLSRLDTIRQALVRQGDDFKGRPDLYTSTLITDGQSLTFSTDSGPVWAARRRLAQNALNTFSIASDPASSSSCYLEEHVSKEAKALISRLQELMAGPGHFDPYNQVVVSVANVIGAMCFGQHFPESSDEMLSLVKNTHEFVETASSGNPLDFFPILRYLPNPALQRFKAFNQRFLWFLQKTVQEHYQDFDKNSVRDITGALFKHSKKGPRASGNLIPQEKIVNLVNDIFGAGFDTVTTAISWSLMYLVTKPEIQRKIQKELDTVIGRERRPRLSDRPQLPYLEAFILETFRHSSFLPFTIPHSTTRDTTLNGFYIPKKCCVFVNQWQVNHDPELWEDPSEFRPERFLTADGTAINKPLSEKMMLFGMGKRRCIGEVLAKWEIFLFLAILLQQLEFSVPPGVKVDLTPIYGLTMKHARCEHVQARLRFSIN
Glucocorticoid receptor (Homo sapiens), sequence (P04150 whole entry, looked up, the tested form may be a part): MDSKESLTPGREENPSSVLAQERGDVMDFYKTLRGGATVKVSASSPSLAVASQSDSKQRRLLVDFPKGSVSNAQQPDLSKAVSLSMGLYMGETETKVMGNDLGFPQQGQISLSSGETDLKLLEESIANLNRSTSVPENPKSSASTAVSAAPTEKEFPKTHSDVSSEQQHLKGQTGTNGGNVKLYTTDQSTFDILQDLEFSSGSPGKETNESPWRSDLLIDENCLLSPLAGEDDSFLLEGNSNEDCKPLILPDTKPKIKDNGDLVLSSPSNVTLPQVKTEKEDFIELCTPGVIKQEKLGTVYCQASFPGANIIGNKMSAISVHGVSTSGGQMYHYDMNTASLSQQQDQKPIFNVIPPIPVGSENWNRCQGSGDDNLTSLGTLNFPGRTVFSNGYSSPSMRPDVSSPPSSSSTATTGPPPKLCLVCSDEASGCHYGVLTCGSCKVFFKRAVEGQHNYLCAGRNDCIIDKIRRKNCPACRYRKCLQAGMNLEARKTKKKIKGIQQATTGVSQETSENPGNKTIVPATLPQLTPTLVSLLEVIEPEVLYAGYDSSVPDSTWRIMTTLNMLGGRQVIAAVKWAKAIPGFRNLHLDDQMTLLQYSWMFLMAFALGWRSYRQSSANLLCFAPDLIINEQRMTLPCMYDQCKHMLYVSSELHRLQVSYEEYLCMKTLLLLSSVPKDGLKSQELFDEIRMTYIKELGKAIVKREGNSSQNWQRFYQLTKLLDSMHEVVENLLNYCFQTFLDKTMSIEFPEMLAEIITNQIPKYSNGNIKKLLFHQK
Cytochrome P450 2C19 (Homo sapiens), sequence (P33261 whole entry, looked up): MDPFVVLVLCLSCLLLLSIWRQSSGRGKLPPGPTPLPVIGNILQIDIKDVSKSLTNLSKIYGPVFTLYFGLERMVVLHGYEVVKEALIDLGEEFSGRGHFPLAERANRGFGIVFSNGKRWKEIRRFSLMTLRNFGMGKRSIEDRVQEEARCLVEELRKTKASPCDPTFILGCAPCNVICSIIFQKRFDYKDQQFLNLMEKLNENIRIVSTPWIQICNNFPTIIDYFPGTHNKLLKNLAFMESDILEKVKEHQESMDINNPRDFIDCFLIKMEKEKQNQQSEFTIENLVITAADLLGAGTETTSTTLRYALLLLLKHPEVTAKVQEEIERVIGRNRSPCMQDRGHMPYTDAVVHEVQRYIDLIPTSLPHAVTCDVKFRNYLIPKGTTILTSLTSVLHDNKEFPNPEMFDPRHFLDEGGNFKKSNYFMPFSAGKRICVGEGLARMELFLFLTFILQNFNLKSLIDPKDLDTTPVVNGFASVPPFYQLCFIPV
Cytochrome P450 2C9 (Homo sapiens), sequence (P11712 whole entry, looked up): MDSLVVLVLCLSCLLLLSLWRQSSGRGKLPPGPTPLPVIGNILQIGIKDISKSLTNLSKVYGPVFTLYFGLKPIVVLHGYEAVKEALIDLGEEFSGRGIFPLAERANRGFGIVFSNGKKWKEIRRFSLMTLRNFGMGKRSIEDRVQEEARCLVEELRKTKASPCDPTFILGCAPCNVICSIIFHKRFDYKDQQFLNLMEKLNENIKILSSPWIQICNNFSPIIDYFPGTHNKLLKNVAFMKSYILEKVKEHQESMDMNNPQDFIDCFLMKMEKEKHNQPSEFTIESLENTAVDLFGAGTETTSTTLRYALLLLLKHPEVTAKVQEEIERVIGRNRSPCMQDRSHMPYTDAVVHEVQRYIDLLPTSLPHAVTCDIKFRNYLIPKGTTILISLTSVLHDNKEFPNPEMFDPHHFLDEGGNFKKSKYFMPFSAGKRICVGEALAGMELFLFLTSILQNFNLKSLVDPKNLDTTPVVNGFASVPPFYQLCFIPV

CC(C)[C@@H](CC(=O)N[C@@H]1CCNC[C@H]1C(=O)N[C@H](CC(=O)N[C@@H](CCC(=O)O)CC(=O)O)Cc1c[nH]c2ccccc12)NC(=O)C[C@H](CO)NC(=O)[C@@H]1CCCC[C@H]1N
inactive: [1] | [2] > 46 µM | [3] | [4] | [5] | [6]

CC(C)[C@@H](CC(=O)N[C@@H]1CCNC[C@H]1C(=O)N[C@H](CC(=O)N[C@@H](CCC(=O)O)CC(=O)O)Cc1c[nH]c2ccccc12)NC(=O)C[C@H](Cc1ccccc1)NC(=O)[C@@H]1CCCC[C@H]1N
inactive: [2] > 46 µM | [3] | [4] | [5] | [6]
active: [1] 31.6 µM

NCCC[C@@H](CC(=O)N[C@@H]1CCNC[C@H]1C(=O)N[C@H](CC(=O)N[C@@H](CCC(=O)O)CC(=O)O)Cc1c[nH]c2ccccc12)NC(=O)C[C@H](CO)NC(=O)[C@@H]1CNCC[C@H]1N
inactive: [1] | [2] > 46 µM | [3] | [5] | [6]

CC(C)[C@@H](CC(=O)N[C@@H]1CCCC[C@H]1C(=O)N[C@H](CC(=O)N[C@@H](CCC(=O)O)CC(=O)O)Cc1c[nH]c2ccccc12)NC(=O)C[C@H](Cc1c[nH]c2ccccc12)NC(=O)[C@@H]1CCCC[C@H]1N
inactive: [1] | [2] > 46 µM | [3] | [4] | [7] | [5] | [6]

CC(C)C[C@@H](CC(=O)N[C@H](CC(=O)N[C@@H]1CCCC[C@H]1C(=O)N[C@H](CC(=O)N[C@@H](CCC(=O)O)CC(=O)O)Cc1c[nH]c2ccccc12)C(C)C)NC(=O)[C@@H]1CCCC[C@H]1N
inactive: [1] | [2] > 46 µM | [3] | [4] | [7] | [5] | [6]

CC(C)C[C@@H](CC(=O)N[C@@H](CCC(=O)O)CC(=O)O)NC(=O)[C@@H]1CCCC[C@H]1NC(=O)C[C@H](CCCN)NC(=O)C[C@H](Cc1ccccc1)NC(=O)[C@@H]1CNCC[C@H]1N
inactive: [1] | [2] > 46 µM | [3] | [7] | [5] | [6]

CC(C)C[C@@H](CC(=O)N[C@@H](CCC(=O)O)CC(=O)O)NC(=O)[C@@H]1CCCC[C@H]1NC(=O)C[C@@H](NC(=O)C[C@H](Cc1ccccc1)NC(=O)[C@@H]1CCCC[C@H]1N)C(C)C
inactive: [1] | [2] > 46 µM | [3] | [4] | [7] | [5] | [6]
